Bioassay records as filed in PubChem BioAssay.
Hits are enriched below; roughly 18% of the tested compounds scored in any of these assays.
Six1-Eya2 inh: qHTS Assay for Inhibitors of the Six1/Eya2 Interaction | activity change, % (test concentration not listed) | AID 651725, 2012 | AlphaScreen GST-Six1/His-Eya2 binding, biochemical; active compounds read low | actives 0.56% (n = 360,000); in the data active means activity change below about -65%; inconclusive means mostly about -30% to -63%
Target sequence (O00167 whole entry, looked up): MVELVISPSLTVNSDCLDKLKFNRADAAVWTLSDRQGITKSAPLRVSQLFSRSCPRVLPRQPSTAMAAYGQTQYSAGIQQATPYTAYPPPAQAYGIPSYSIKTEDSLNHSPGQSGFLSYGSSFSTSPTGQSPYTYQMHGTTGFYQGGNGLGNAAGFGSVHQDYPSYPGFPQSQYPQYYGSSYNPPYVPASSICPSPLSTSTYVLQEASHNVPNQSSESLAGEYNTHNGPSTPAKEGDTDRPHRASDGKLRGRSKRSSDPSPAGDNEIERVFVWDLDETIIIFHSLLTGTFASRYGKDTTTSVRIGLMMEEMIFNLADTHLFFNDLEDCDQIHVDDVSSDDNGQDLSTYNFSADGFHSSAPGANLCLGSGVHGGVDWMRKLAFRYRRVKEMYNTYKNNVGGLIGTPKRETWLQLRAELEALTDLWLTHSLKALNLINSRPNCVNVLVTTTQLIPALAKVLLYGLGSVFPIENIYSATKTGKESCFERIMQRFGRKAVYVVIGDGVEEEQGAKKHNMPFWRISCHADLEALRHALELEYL
Target sequence (Q15475 whole entry, looked up): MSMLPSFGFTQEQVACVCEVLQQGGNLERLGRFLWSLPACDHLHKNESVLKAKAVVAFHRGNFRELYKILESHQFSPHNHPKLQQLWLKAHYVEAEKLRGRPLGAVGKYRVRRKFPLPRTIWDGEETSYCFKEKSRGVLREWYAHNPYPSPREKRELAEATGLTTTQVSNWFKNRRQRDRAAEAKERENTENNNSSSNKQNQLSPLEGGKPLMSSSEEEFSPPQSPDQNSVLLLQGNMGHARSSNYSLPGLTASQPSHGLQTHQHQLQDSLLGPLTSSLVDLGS
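GST-Six1 + His-Eya2 (5X stock: 250/500 nM); Tris pH 8.0, 300 mM NaCl, 0.05% BSA, 0.02% Tween 20; GSH donor/Ni acceptor beads; 1 h 37 °C dark; AlphaScreen readout.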
CtBP-E1A inh: qHTS Assay for Inhibitors of the CtBP/E1A Interaction | AlphaScreen GST-E1A/His-CtBP binding, 1536-well; active compounds read low | activity change, % (test concentration not listed) | CtBP / adenovirus E1A interaction (AlphaScreen) | AID 651724, 2012 | actives 0.49% (n = 340,000); in the data active means activity change below about -65%; inconclusive means mostly about -30% to -63%
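Steps: dispense buffer (Tris pH 8.0, NaCl 300 mM, TCEP 1 mM, BSA, Tween 20); add 5X protein mix (GST-E1A, His-CtBP, 125 nM each); pin 23 nL compound; 2 h at 37 °C, dark; add 5X beads (50 ug/mL); 1 h; read.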
DT40 TDP1 CPT: qHTS for Inhibitors of human tyrosyl-DNA phosphodiesterase 1 (TDP1): qHTS in cells in presence of CPT. chicken DT40 Tdp1-/-;hTDP1 cells + 20 nM CPT, ATP luminescence, 48 h. Potency, µM (top dose mostly 46.2 µM), inactives show at the highest dose activity change, negative = growth inhibition, actives largely listed as inhibitors. actives 12% (n = 420,000). AID 686979, 2013; further: potency means the concentration at half of the fitted maximal effect; nearly all actives have a fitted effect of over 55% in size
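Chicken DT40 Tdp1-/- cells complemented with human TDP1, 400 cells/well, exposed to compounds plus 20 nM camptothecin for at least 48 h at 37 C; viability read as ATP content by CellTiter-Glo luminescence.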
IL-1B inflam inh: qHTS for Inhibitors of Inflammasome Signaling: IL-1-beta AlphaLISA Primary Screen; THP-1 LPS/ATP IL-1B secretion, AlphaLISA, 16 h; active compounds read low; activity change, % at 57.5 µM; actives 4.7% (n = 360,000); in the data active means activity change below about -50%; inconclusive means mostly about -30% to -49%
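THP-1 cells pretreated 1 hr with compounds (up to 57.5 uM final), then stimulated with LPS (250 ng/mL final) plus ATP (1.25 mM final); secreted IL-1B measured by AlphaLISA after 16 hr, decreased signal indicating inhibition.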
TDP1 inh: qHTS Assay for Inhibitors of Tyrosyl-DNA Phosphodiesterase (TDP1); recombinant TDP1, AlphaScreen DNA substrate cleavage; Potency, µM (titrated, usually from 130 µM), inactives show top-dose activity change, negative = inhibition, actives largely listed as inhibitors; actives 0.28% (n = 350,000); AID 485290, 2010; further: potency means the concentration at half of the fitted maximal effect; nearly all actives have a fitted effect of over 40% in size
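Steps: enzyme plus compound, 15 min RT; add biotin/phosphotyrosine-FITC oligonucleotide (15 nM final), react 5 min; add donor/acceptor beads (10 ug/ml final), 10 min; read AlphaScreen. Tdp1 at 1 nM final.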
TDP1 cell noCPT: qHTS for Inhibitors of human tyrosyl-DNA phosphodiesterase 1 (TDP1): qHTS in cells in absence of CPT; DT40 Tdp1-/- hTDP1 cells, no CPT, ATP luminescence, 48 h; Potency, µM (doses to about 46.2 µM), for inactives: at the highest dose activity change, negative = growth inhibition, actives largely listed as inhibitors; actives 15% (n = 420,000); AID 686978, 2013; further: potency means the concentration at half of the fitted maximal effect; nearly all actives have a fitted effect of over 55% in size
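DT40 Tdp1-/-;hTDP1 cells, no CPT (DMSO vehicle only), 400 cells/well; compounds pin-transferred; ≥48 hr, 37 °C; CellTiter-Glo 30 min RT dark, luminescence read.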
Numbers without * were called inactive; ? = inconclusive; / = no result given; ! = repeats disagree; [ ] = dose if it differs, or a comment. Unless noted, the call rests on the fitted dose curve; in most records, active means well fitted curve in the direction sought with a large enough effect; inconclusive means small, poorly fitted or top-dose-only effect, or another doubt; inactive means no such curve, though single readings can be large; an effect the other way counts as inactive or inconclusive. On the % scale 0 is the no-effect control and ±100 the full control effect.

SMILES | Six1-Eya2 inh | CtBP-E1A inh | DT40 TDP1 CPT | IL-1B inflam inh | TDP1 inh | TDP1 cell noCPT
CCN(CC)c1ccc(/C=C/[N+](=O)[O-])cc1 | -4.1 | -4.5 | ? | -18.5 | 8.0% | 16.4µM*
CCCCCCCCN1C(=O)[C@H](CC(=O)N2CCCCC2)C[C@@]2(C(=O)OCC)CCCC=C12 | -3.3 | -2.4 | 7.31µM* | ? | / | 5.8µM*
O=C(C[n+]1ccn(CCCNP2(=O)C=C(c3ccccc3)OC(c3ccccc3)=C2)c1)c1ccccc1 | 0.5 | -21.7 | ? | -54.6* | 2.5% | ?
CCn1c(P(C)(=O)O)nc2cc(NC(=O)c3ccccc3F)ccc21 | -7.7 | 0.1 | -2.4% | 0.0 | 2.7% | 5.2%
Cc1ccc(NC(=O)CN2C(=O)CN=C(c3ccccc3)c3ccccc32)cc1 | / | / | ? | / | 9.3% | ?
c1ccc(CCN2CCCC2)cc1 | / | / | -0.5% | / | / | -6.5%
C[C@]12CCC3C(CC[C@H]4C[C@H](O)CC[C@]34C)C1C[C@H](O)[C@H]2O (some centres undefined) | -4.6 | 7.1 | -16.1% | 17.9 | / | -20.7%
O=C(Nc1ccon1)c1cccn(Cc2cccc(Cl)c2)c1=O | / | / | -21.7% | / | 6.6% | -0.9%
Cc1[nH]n(-c2ccccc2)c(=O)c1C(c1cccc([N+](=O)[O-])c1O)c1c(C)[nH]n(-c2ccccc2)c1=O | -27.0 | -22.9 | -22.4% | -3.0 | -1.9% | ?
CCCCCCCCCCCCCl | / | / | / | / | 4.2% | /
COc1ccc(C(=O)OC2C[C@H]3CC[C@@H](C2)N3O)cc1OC (some centres undefined) | 12.1 | 2.1 | 17.1% | 4.9 | / | -9.4%
O=C1NC2NC(=O)N([N+](=O)[O-])C2N1 (centres undefined) | -0.5 | -3.6 | 20.0% | -4.3 | 0.0% | 4.7%
CC[C@@]1(c2ccc(N)cc2)CCC(=O)NC1=O | / | / | / | / | 9.7%[21 µM] | /
Cc1ccccc1CN1C(=O)C(C)N=C(c2ccccc2)c2ccccc21 (centres undefined) | / | / | ? | / | 1.9% | 18.4µM*
CCCCc1ccc2[nH]cc(CCN)c2c1 | -22.2 | 2.3 | 20.6µM* | -89.1* | -7.1% | 20.6µM*
CCCOP(=O)(OCCC)C(NC(=O)c1cc(OC)c(OC)c(OC)c1)c1ccccc1 (centres undefined) | 2.4 | -9.6 | -24.5% | 0.0 | 7.1% | ?
N#Cc1ccc(NC(=O)CCNC(=O)c2ccco2)cc1Cl | -0.8 | -0.1 | 7.8% | 2.5 | 11.4% | -10.0%
O=S(=O)(c1cc(Cl)cc(Cl)c1)N1Cc2cc(-c3ccccc3)ccc2-n2nncc2C1 | 2.1 | 5.9 | ? | 9.7 | / | ?
COc1cccc(CN2CCN(Cc3cccc(F)c3)CC2)c1 | 2.0 | / | -11.0% | -4.0 | / | -28.3%
O=C(CC1CCCCC1)c1c(O)c2ccccc2oc1=O | -10.0 | -2.2 | 18.4µM* | 16.3 | 5.5% | ?
C[N+](C)(C)CCOC(=O)C(O)(c1ccccc1)c1ccccc1 | / | / | -4.7% | / | -0.7% | -1.4%
Cc1ccc(NC(=O)c2cccn(Cc3ccccc3C)c2=O)c(C)c1 | / | / | -11.0% | / | 0.0% | -22.5%
CC(Sc1ncnc2sccc12)C(=O)Nc1ccc(S(=O)(=O)N2CCOCC2)cc1 (centres undefined) | -0.7 | -7.1 | ? | 14.7 | / | -32.6%
COC(=O)c1ccccc1NC(=O)c1cccn(Cc2cccc(Cl)c2)c1=O | / | / | ? | / | 0.0% | 18.4µM*
CC[C@H](O)C(C[C@H](C)N(C)C)(c1ccccc1)c1ccccc1 | / | / | 44.1µM* | / | / | ?
SMILES | Six1-Eya2 inh | CtBP-E1A inh | DT40 TDP1 CPT | IL-1B inflam inh | TDP1 inh | TDP1 cell noCPT
CCN(CC)c1ccc(/C=C2\C(=O)NC(=O)N(CC3CCCO3)C2=O)cc1 (centres undefined) | 1.3 | / | -11.0% | -9.2 | 3.1% | -19.9%
CC(=O)C1CCC2C3CCC4CC(O)CCC4(C)C3C(O)CC12C (centres undefined) | 3.1 | 2.4 | -10.8% | 13.1 | / | ?
Cc1ccc(NC(=O)C2CCCN2S(=O)(=O)c2ccc3c(c2)CCCC(=O)N3)cc1Cl (centres undefined) | / | / | 16.4µM* | / | 2.6% | ?
O=C(CCn1c(=O)oc2ccccc21)N1CCN(C(c2ccccc2)c2ccccc2)CC1 | -7.3 | -3.6 | 16.4µM* | -64.6* | 5.8% | ?
Cc1nn(Cc2ccccc2Cl)c(C)c1C(=O)OCC(=O)NC1CCCC(C)C1C (centres undefined) | 6.6 | 13.7 | 20.6µM* | -7.8 | 5.5% | 23.1µM*
O=c1c2ccccc2nc(CSc2ncnc3nc[nH]c23)n1-c1ccc(Cl)c(Cl)c1 | 4.6 | 2.2 | 7.08µM* | 12.3 | 2.1% | 10µM*
CCCCNC(=O)CN1C(=O)CN=C(c2ccccc2)c2ccccc21 | 3.2 | / | -25.3% | -9.1 | -1.2% | ?
Clc1ccc2c(c1)CCc1cccnc1C2=C1CCNCC1 | / | / | 6.51µM* | / | 5.1% | 7.31µM*
COc1cc(C#Cc2c(-c3cncn3C)n(C)c3ccc(-c4cnc(N5CCOCC5)nc4)cc23)cc(OC)c1 | -21.7 | -21.6 | 16.4µM* | ? | 4.0% | 11.6µM*
COc1cc(OC2CCN(C(C)=O)CC2)ccc1C(=O)N1CCC(N2C(=O)OCc3ccccc32)CC1 | / | / | / | / | 5.1% | /
Clc1ccc(CO[C@@H](Cn2ccnc2)c2ccc(Cl)cc2Cl)cc1 | / | / | / | / | 15.2%[56.1 µM] | /
O=C(Cn1c(=O)nc(-c2ccccc2)c2cc(Cl)ccc21)NCc1ccccc1 | / | / | 7.31µM* | / | 3.8% | 16.4µM*
CC(=O)c1c(C)n(Cc2ccccc2)c2ccc(O)cc12 | 0.4 | -4.5 | 16.4µM* | -29.5 | / | 18.4µM*
CC1=CC2OC3CC4OC(=O)C=CC=CC(C(C)O)OCC(O)C(C)CC(=O)OCC2(CC1O)C4(C)C31CO1 (centres undefined) | 1.5 | 2.8 | 0.013µM* | -115.8* | / | 0.0206µM*
CCCCn1c(=O)c(C(=O)NCc2ccccc2OC)c(O)c2ccccc21 | 6.0 | -4.8 | ? | 0.0 | / | ?
Cc1ccc(-n2c(O)c(C=NCCC3=CCCCC3)c(=O)[nH]c2=O)cc1 | 0.0 | 1.9 | -0.7% | -6.7 | 2.5% | -12.5%
